Assay outcomes as filed in PubChem BioAssay.
Only some compounds are listed: those with a hit (about 3% of all), similar ones and a draw of the others.
Tau fluor cs: counter-screen for tau fibril formation inhibitors. tau K18 P301L Alexa594 fluorescence, heparin fibrillization. Potency, µM (series often up to 57.7 µM), for inactives: top-dose activity change, negative = decrease. 0.93% of 280,000 active. AID 1463; note: nearly all actives have a fitted effect of over 55% in size
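Human tau K18 P301L (15 uM unlabeled, 0.24 uM Alexa 594-labeled) in 100 mM sodium acetate pH 7 with 20 uM heparin, 6 hr at 37 C. ThT 30 uM added, 1 hr ambient; Alexa 594 FP and total fluorescence read at 555/632 nm.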
Tau ThT inhib: tau fibrillization inhibition (ThT binding). P10636. recombinant tau K18 P301L, heparin-induced fibrillization, ThT fluorescence. Potency, µM (series often up to 57.4 µM), for inactives: at the top dose activity, negative = inhibition, most hits filed as inhibitors. 2.1% of 270,000 active; note: nearly all actives have a fitted effect of over 55% in size
Target sequence (P10636 561-689 P618L limits assumed): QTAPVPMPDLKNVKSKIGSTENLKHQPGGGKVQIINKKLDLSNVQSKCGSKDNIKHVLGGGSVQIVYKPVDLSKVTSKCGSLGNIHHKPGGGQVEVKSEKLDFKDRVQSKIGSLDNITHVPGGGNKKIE
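Using a mix of unlabeled (15 uM) and Alexa 594-labeled (0.24 uM) tau K18 P301L, heparin-triggered fibrillization over 6 hr at 37 C was scored by ThT fluorescence.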
Tau FP inhib: blocks human tau fibril formation measured by polarization. 0.39% of 280,000 active. Potency, µM (series often up to 57.7 µM), for inactives: at the top dose activity, negative = inhibition, hits mostly inhibitors. P10636. K18 P301L tau heparin fibrillization, Alexa594 FP, 6 h; note: nearly all actives have a fitted effect of over 55% in size
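Quantitative HTS format: compounds meet 15 uM recombinant K18 P301L tau and Alexa 594-tau tracer in 100 mM sodium acetate pH 7; 20 uM heparin triggers fibrillization at 37 C over 6 hr; FP gives the signal.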
TexasRed fluor: Texas Red fluorescence interference in TRb-SRC2 counter-screen; TRb/SRC2 Texas Red total fluorescence interference; Potency, µM (series often up to 106 µM), for the others: at the highest dose fluorescence change, negative = quenching; 0.29% of 280,000 active; active = well fitted curve in either direction with a large enough effect; inconclusive = small, poorly fitted or top-dose-only effect
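Human TRb ligand-binding domain at 0.6 uM with 20 nM Texas Red SRC2 peptide in Tris buffer containing 1 uM T3 and 5% DMSO, incubated with compound 5 h at ambient temperature. Total fluorescence (555/632 nm) calculated as parallel + 2 × perpendicular.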
TRb SRC2 PPI: inhibitors of human thyroid hormone receptor beta-SRC2 interaction | TRbeta-SRC2 peptide binding, fluorescence polarization; receptor liganded with 1 µM T3 | P10828 | Potency, µM (series often up to 106 µM), for inactives: at the highest dose activity change, negative = inhibition, most hits filed as inhibitors | 0.065% of 280,000 active;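 note: plate controls were bound peptide for no effect and peptide without receptor for full effect; nearly all actives have a fitted effect of over 50% in size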
Target sequence (P10828 whole entry, looked up): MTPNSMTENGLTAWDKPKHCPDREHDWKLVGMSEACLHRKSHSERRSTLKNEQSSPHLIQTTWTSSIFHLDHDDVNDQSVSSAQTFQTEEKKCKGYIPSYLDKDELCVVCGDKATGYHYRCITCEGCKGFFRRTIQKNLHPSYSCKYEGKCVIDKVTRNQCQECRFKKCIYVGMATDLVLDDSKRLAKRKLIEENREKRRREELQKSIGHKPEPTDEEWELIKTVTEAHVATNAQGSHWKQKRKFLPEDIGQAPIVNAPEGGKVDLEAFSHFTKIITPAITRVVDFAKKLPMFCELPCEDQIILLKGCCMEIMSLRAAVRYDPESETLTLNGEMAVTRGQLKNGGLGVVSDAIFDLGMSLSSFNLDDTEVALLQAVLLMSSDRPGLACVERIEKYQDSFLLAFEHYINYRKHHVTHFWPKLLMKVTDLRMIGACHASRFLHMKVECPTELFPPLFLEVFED
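Assay buffer: 20 mM Tris-HCl, 100 mM NaCl, 10% glycerol, 1 mM EDTA, 0.01% NP-40, 1 mM DTT, 1 uM T3, 5% DMSO; TRb LBD 0.6 uM, Texas Red SRC2 20 nM; FP after 5 hr.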
Numbers without * were called inactive; ? = inconclusive; / = no result given; ! = not confirmed by another sample; [ ] = another dose, or the depositor's remark. Unless noted, calls come from the whole dose curve; as a rule, active = well fitted curve in the direction sought with a large enough effect; inconclusive = small, poorly fitted or top-dose-only effect, or another doubt; inactive = no such curve, though single readings can be large; an effect the other way counts as inactive or inconclusive. Unless noted, % is set by controls: 0 for no effect and ±100 for the full control effect; potency is the fitted concentration of half-maximal effect.

SMILES	Tau fluor cs	Tau ThT inhib	Tau FP inhib	TexasRed fluor	TRb SRC2 PPI
CCOc1ccc(OCC)c(NC(=O)c2cnn(-c3ccc(F)cc3)c2-n2cccc2)c1	?	?	?	0%	4%
CCN(c1ccccc1)S(=O)(=O)c1ccc(NC(=O)c2cc(=O)c3c(C)cc(C)cc3o2)cc1	-5%	2%	-17%	-3%	7%
O=C1N=c2ccc(Br)cc2=C1c1sc(=S)n(NS(=O)(=O)c2ccccc2)c1O	14µM*[quencher]	11µM*	?	-1%	-2%
Cc1ccc(-n2[nH]c(C)c(/C=N/n3c(C)nc4ccccc4c3=O)c2=O)cc1	-29%	25µM*	?	0%	8%
COC(=O)c1ccc(-c2ccc(/C=N/NC(=O)Cc3nnc(N)s3)o2)cc1	-16%	7.9µM*	6%	-5%	1%
CC(=O)NC(NC(=S)Nc1ccc(N=Nc2ccccc2C)cc1C)C(Cl)(Cl)Cl (stereo unspecified)	?	?	-5%	1%	-26%
O=C(CC1SC2=NCCN2C1=O)Nc1ccc(Br)cc1 (stereo unspecified)	-3%	-7%	-12%	-4%	-15%
Cc1cc(C)cc(C(=O)Nc2c(C(=O)Nc3ccccc3F)oc3ccccc23)c1	-11%	17%	-8%	-1%	0%
COc1cc(/C=N/NC(=O)C(=O)/C=C2\NC3(CCCC3)Cc3ccccc32)ccc1O	?	?	?	1%	9%
O=C1[C@@H]2C[C@@H]3C[C@H]1C[C@@](O)(C3)C2	/	/	/	-2%	0%
O=C(Nc1ccc(N2CCN(c3ccc(O)cc3)CC2)cc1)Oc1ccccc1	7.9µM*[quencher]	5µM*	-5%	1%	-8%
CC1=CC(=Nc2c(C)n(C)n(-c3ccccc3)c2=O)C=C(C)C1=O	?	11µM*	?	0%	-8%
Cc1ccc(N2CCN(C(=O)c3cn(C)c4ccc(S(=O)(=O)N(C)C)cc4c3=O)CC2C)cc1 (stereo unspecified)	-22%	-11%	-2%	-3%	0%
CCOC(=O)c1c(N)sc(=S)c2c1CCC2	?	25µM*	?	-8%	-19%
COc1ccc(NCc2nnc(SCC(=O)Nc3ccc(OC)cc3)n2C)cc1	0%	-7%	1%	-1%	5%
Cc1ccc(CSc2cn(CCNC(=O)c3cccs3)c3ccccc23)cc1	8.9µM*[quencher]	?	-6%	-10%	9%
COc1ccc(CCNC(=O)C(=O)NCC(c2ccc3c(c2)OCO3)N2CCOCC2)cc1 (stereo unspecified)	-19%	-5%	-14%	2%	4%
O=S(=O)(c1ccc2nc(-c3ccccc3)[nH]c2c1)N1CCN(c2ccc(Cl)cc2)CC1	?	7%	?	-2%	-1%
CCc1cc(C(c2ccc(F)cc2)N2CCOCC2)c(NC(=O)c2ccccc2)s1 (stereo unspecified)	?	32µM*	-9%	-4%	-1%
O=C(O)c1ccccc1-c1ccc(/C=C/c2cc(C(F)(F)F)[nH]c(=O)n2)o1	11%	11%	1%	6%	-2%
CCCCn1cc(S(=O)(=O)c2ccc(Cl)cc2)c(=O)c2cc(F)c(N3CCCC(C)C3)cc21 (stereo unspecified)	9%	-3%	8%	100µM*[quencher]	-15%
C=C(C)C(=O)OC1(C(F)(F)F)Oc2cc(C)ccc2NC1=O (stereo unspecified)	-21%	16µM*	?	-2%	-25%
Cc1ccc(NC(=O)Cn2c(=O)ccc3cc(S(=O)(=O)N4CCC(C)CC4)ccc32)cc1Cl	-19%	?	?	-4%	-1%
COc1ccc(-c2[nH]ncc2-c2ccc3c(c2)OCCO3)c(O)c1	-28%	-4%	7%	-1%	9%
COc1ccc(OC)c(NS(=O)(=O)c2ccc3[nH]c4c(c3c2)CCCCC4)c1	11µM*[quencher]	-2%	3%	-1%	-4%
SMILES	Tau fluor cs	Tau ThT inhib	Tau FP inhib	TexasRed fluor	TRb SRC2 PPI
Cc1ccc(S(=O)(=O)c2nnn3c2nc(NC(C)C)c2sccc23)cc1	-20%	-8%	-23%	-1%	-7%
Fc1cccc(Nc2ncnc3c2cnn3-c2ccccc2)c1	?	?	25µM*	0%	4%
CCN1/C(=C/c2ccc3ccccc3[n+]2CC)C=Cc2ccccc21	12%	3.2µM*	-14%	-1%	12%
COC(=O)c1cc(NC(=O)c2cc(-c3ccc(C(F)(F)F)cc3)oc2C(F)(F)F)ccc1N1CCOCC1	1µM*[quencher]	/	8%	-1%	2%
COc1ccc2nc(N=Nc3c(O)ccc4ccccc34)sc2c1	?	2.8µM*	-4%	0%	-3%
CC(C)(C)OC(=O)CNC(=O)c1[nH]cnc1C(=O)Nc1ccc(Cl)cc1	?	?	25µM*	-2%	-3%
Cn1nnnc1SCC(=O)Nc1ccccc1N1CCOCC1	-4%	-6%	-2%	1%	-7%
Cc1c(C(=O)N(C)C)sc2c1c(=O)n(-c1ccc(F)cc1)c(=O)n2Cc1ccccc1C#N	-4%	-2%	-7%	0%	7%
CCOc1ccccc1NS(=O)(=O)c1ccc2[nH]c3c(c2c1)CCCCC3	?	4%	-8%	0%	0%
O=S(=O)(Cc1ccc(Cl)cc1)N1CCN(Cc2ccccc2)CC1	2%	0%	4%	1%	4%
CN(C)c1ccc(N=Cc2nc(-c3ccccc3)oc2OC(=O)c2cccc(Br)c2)cc1	-27%	10µM*	?	-3%	-5%
Cc1cccc(NC(=O)Cn2cc(C(=O)C3CCCCC3)c3ccccc32)c1	-21%	-12%	?	7%	11%
Cc1cc(C(=O)Nc2nc(-c3ccccn3)cs2)ccc1[N+](=O)[O-]	?	11µM*	6%	-4%	-9%
Cc1[nH][nH]c(=O)c1C(c1ccc(-c2ccccc2C(=O)O)o1)c1c(C)[nH][nH]c1=O	-8%	11µM*	?	-2%	?
N#C/C(=C/c1ccc(O)c([N+](=O)[O-])c1)C(=O)Nc1ccccc1	?	8.9µM*	8%	-6%	-1%
O=C(O)c1ccc2c(c1)C(=O)/C(=C\c1ccco1)C2=O	?	11µM*	16µM*	?	3%
C=CCn1c(/N=C/c2ccc(N(C)C)cc2)nc2ccccc21	-3%	1%	2%	0%	2%
CCOC(=O)N/N=C1/C[C@@H](O)[C@@H](O)[C@@H]2[C@@H]3C(=O)N(CC)C(=O)[C@H]3CC[C@@H]12	1%[11.6 µM]	1%[11.5 µM]	-7%[11.6 µM]	-32%[11.2 µM]	-1%[11.2 µM]
CC(=O)Nc1ccc(S(=O)(=O)N2CCN(c3nc(NC4CCCC4)c4ccccc4n3)CC2)cc1	14µM*[quencher]	-17%	22µM*	-2%	-10%
CC/C=C\C/C=C\C/C=C\CCCCCCCC(=O)O	-15%	28µM*!	?	2%	-4%
Cn1cnc(S(=O)(=O)N2CCC(C(=O)Nc3ccc(Cl)c(C(F)(F)F)c3)CC2)c1	-10%	7%	-5%	0%	3%
CC(=O)NNC(=O)c1sc(=S)n2c1[nH]c(=O)c1sccc12	-17%	?	9%	-5%	-2%
